Source: PubChem
SKN-1 inh: blocks SKN-1 activity in C. elegans; C. elegans VP596 Pgst-4::GFP/RFP ratio, acrylamide-induced, 24 h; hit rate 0.49% among 360,000; inhibition, % at 21.8 µM;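 active = interference check ratio from 0.5 to 1.5 plus GFP to RFP signal ratio inhibition reaching or exceeding a fixed threshold, cut at about 30% in these data, passing the limit was not always enough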
RAM network inh: inhibitors of the yeast RAM network | hit rate 1.8% among 190,000 | S. cerevisiae dse1pr::URA3 reporter, 5-FOA growth OD615, 2 d; analog-sensitive cbk1-as2 kinase mutant strain | AID 868 | inhibition, % at 50 µM;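 active = inhibition above a set limit, 3 SD over mean compound inhibition, cut at about 8.4% in these data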;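 also: 0% = DMSO-only wells with no growth and 100% = 10 µM 1-NA-PP1 full growth; inhibition rescues growth on 5-FOA so higher OD means more RAM inhibition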
PG9 Ab binder: small molecules binding HIV-1 gp120 antibody PG9; TR-FRET gp120-PG9 antibody binding; inhibition, % at 6.7 µM; hit rate 0.43% among 360,000; in the data active = inhibition above about 8.5%
EP2 modulator: modulates human prostaglandin E2 receptor EP2 signaling | P43116 | EP2-expressing cells, cAMP HTRF FRET, PGE2 co-stimulation | induction, % at 25 µM | hit rate 0.83% among 260,000 | AID 940;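 active = compounds whose cAMP rise, as percent of the full-agonist control response, exceeds 60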;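 also: rat C6 glioma line stably carrying human EP2 under a CMV promoter; the protocol text gives 20 µM as final concentration; 100% = response of wells given 1 µM PGE2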
Target sequence (P43116 whole entry, looked up): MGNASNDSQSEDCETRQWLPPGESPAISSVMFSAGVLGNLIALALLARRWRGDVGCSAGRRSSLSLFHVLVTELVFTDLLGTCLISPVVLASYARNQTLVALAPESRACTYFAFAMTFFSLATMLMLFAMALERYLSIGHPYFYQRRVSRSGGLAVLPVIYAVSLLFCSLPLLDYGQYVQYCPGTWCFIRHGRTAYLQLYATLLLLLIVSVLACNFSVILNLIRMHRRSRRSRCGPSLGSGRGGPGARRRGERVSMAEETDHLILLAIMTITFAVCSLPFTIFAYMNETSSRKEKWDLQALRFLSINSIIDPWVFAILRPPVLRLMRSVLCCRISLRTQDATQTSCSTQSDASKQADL
PGE2 EP2 inh: blocks the human prostaglandin E2 receptor EP2; hit rate 0.52% among 260,000; AID 1422; inhibition, % at 25 µM; C6 glioma cells expressing human EP2, cAMP TR-FRET; cells stimulated with saturating PGE2; P43116;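 active = percent inhibition above 40 after rounding to a whole number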;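 also: rat C6 glioma host cells with rolipram phosphodiesterase inhibitor present; the protocol text gives 20 µM as final concentration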
NR1D1 modulator: Rev-erb alpha (human) modulation; P20393; Rev-erbα–FITC-DNA binding, fluorescence polarization, 90 min; activity, % at 10 µM; hit rate 0.79% among 370,000; AID 1259318;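 active = activity above about 14%, limit read from the data; passing the limit was not always enough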;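 also: 0% = DMSO wells with 35 nM protein and 100% = DMSO wells with 750 nM protein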
EP2 cAMP induct: human EP2 receptor cAMP induction, negative in counter-screens. C6 glioma EP2 cells, cAMP HTRF induction; plus low (about EC15) PGE2 agonist. shares compounds with EP2 modulator. calls only at 20 µM (by protocol). hit rate 47% among 1,300;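 active = cAMP induction above 50% in the main assay while under 30% in all four parallel counter assays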;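 also: rat C6 glioma cells stably expressing human EP2 receptor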
Active calls of the source: *. The list is not random: actives were taken first. Their share in the collection is about 2.9%.

C=CCNC(=O)C1CC(=O)N(c2ccc(OCc3c(F)cccc3Cl)cc2)C1 (stereo not drawn) was read as EP2 modulator -7 and PGE2 EP2 inh 23.
For COc1ccc(NC(=O)CSc2nc(C)c3c(c2C#N)CCCC3)cc1 the results were SKN-1 inh 2, RAM network inh 4, PG9 Ab binder 0, EP2 modulator -24, PGE2 EP2 inh 5 and NR1D1 modulator 0.
Cc1cccc(C(=O)NCC(=O)OCC(=O)NCCNC(=O)COC(=O)CNC(=O)c2cccc(C)c2)c1 was read as SKN-1 inh -4, PG9 Ab binder 0 and NR1D1 modulator -8.
Screening Cc1nnc2nc(-c3ccc(NC(=O)CCn4cncn4)cc3)cn2c1C returned EP2 modulator -18.
Screening O=C(c1cc2nc(-c3ccco3)cc(C(F)(F)F)n2n1)N1CCCc2ccccc21 returned SKN-1 inh -6, RAM network inh 1, PG9 Ab binder -1, EP2 modulator 36, PGE2 EP2 inh 1 and NR1D1 modulator -5.
Screening O=C(c1cc2sccc2n1Cc1ccccc1)N1CCCc2ccccc21 returned SKN-1 inh -1, RAM network inh 3, PG9 Ab binder -1, EP2 modulator 69*, PGE2 EP2 inh 4, NR1D1 modulator 5 and EP2 cAMP induct active.
Cc1ccc(C)n1-c1sc2c(c1C#N)CCCC2 was read as SKN-1 inh 0, RAM network inh 10*, PG9 Ab binder 0, EP2 modulator 63*, PGE2 EP2 inh 15, NR1D1 modulator -6 and EP2 cAMP induct active.
For COc1ccc2nc3sc(C(=O)Nc4ccc(C(C)=O)cc4)c(N)c3cc2c1 the results were EP2 modulator -46 and PGE2 EP2 inh 13.
For Cc1ccc(-c2csc3ncnc(N4CCN(Cc5ccccc5)CC4)c23)cc1 the results were SKN-1 inh -7, PG9 Ab binder -2 and NR1D1 modulator 11.
`CCOC(=O)c1cc(CC)sc1NC(=O)C1CC1` gave SKN-1 inh 4, RAM network inh -2, PG9 Ab binder 0, EP2 modulator 14, PGE2 EP2 inh 10 and NR1D1 modulator 4.
For O=C(Nc1ccccc1N1CCCCC1)c1ccc(F)cc1 the results were SKN-1 inh 4, RAM network inh 1, PG9 Ab binder 0, EP2 modulator 66*, PGE2 EP2 inh 6, NR1D1 modulator 4 and EP2 cAMP induct active.
c1ccc(-c2noc(CN3CCN(c4ccccc4)CC3)n2)cc1 was read as SKN-1 inh 13, RAM network inh 0, PG9 Ab binder -1, EP2 modulator -17, PGE2 EP2 inh 9 and NR1D1 modulator 10.
Screening N#Cc1cc2cc3c(cc2nc1SCC(=O)N1CCc2ccccc2C1)OCCO3 returned EP2 modulator -34 and PGE2 EP2 inh 19.
`COc1ccc(-n2c(Cc3cccn3C)nnc2SCC(=O)Nc2ccc(Cl)cc2)cc1` gave SKN-1 inh 1, RAM network inh 3, PG9 Ab binder 0, EP2 modulator 12, PGE2 EP2 inh 6 and NR1D1 modulator 0.
`O=C(CN1CCCCCCC1)Nc1ccc(Cl)cc1Cl` gave SKN-1 inh -9, RAM network inh 1, PG9 Ab binder 0, EP2 modulator 66*, PGE2 EP2 inh 5, NR1D1 modulator 3 and EP2 cAMP induct inactive.
Screening COCCNc1c2c(nc3cc(-c4ccc(F)cc4)nn13)CCCC2 returned EP2 modulator -8 and PGE2 EP2 inh 10.
For N#Cc1sc2nc(N3CCCCC3)c3c(c2c1N)CCCC3 the results were SKN-1 inh -24, RAM network inh 3, PG9 Ab binder 0, EP2 modulator 73*, PGE2 EP2 inh 17, NR1D1 modulator -1 and EP2 cAMP induct active.
For COC(=O)c1ccc(-n2nc(C(F)(F)F)c3c2-c2ccoc2CC3)cc1 the results were SKN-1 inh 14, RAM network inh 6, PG9 Ab binder -2, EP2 modulator 72*, PGE2 EP2 inh 10, NR1D1 modulator 2 and EP2 cAMP induct inactive.
`CCOC(=O)c1ccc(NC(=O)c2sc(NC(=O)C(C)C)c(C(=O)OC)c2C)cc1` gave EP2 modulator -92 and PGE2 EP2 inh 10.
